ALOX12 inh – ALOX12 (human) lipoxygenase inhibition | purified 12hLO, xylenol orange hydroperoxide absorbance | AID 1671190 | Potency, µM (doses to about 108 µM), for the others: at the top dose activity change, negative = inhibition, actives largely listed as inhibitors | P18054 | 580,000 compounds, 1.1% hits; further: on the % scale 0 is the no-effect control and ±100 the full control effect
Target sequence (P18054 whole entry, looked up): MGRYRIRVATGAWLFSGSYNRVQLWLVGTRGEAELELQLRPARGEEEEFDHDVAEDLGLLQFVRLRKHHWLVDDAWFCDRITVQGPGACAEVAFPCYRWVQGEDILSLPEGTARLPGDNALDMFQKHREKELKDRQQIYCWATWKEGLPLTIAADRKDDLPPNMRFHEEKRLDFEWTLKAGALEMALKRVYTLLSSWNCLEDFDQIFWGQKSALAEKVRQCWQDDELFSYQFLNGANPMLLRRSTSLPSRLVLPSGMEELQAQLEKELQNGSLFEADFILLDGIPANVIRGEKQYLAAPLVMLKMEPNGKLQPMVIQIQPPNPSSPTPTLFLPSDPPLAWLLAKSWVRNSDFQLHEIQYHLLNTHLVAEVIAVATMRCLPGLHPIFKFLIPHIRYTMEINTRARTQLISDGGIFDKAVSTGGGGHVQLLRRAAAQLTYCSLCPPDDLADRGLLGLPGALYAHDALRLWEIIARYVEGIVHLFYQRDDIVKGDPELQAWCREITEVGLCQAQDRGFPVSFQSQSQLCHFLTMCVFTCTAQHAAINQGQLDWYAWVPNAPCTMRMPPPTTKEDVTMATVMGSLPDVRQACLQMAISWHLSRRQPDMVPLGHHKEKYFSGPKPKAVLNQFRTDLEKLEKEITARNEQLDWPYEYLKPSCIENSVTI
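Purified human 12hLO at 150 nM in 25 mM Hepes, 0.01% Triton X-100, pH 7.0, preincubated 15 min at room temperature with compound. Reaction started with 40 uM arachidonic acid, 30 min at room temperature. Hydroperoxide measured by Fe-xylenol orange, 573/405 nm absorbance ratio.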
TGFb inhibitor – blocks TGF-b signaling. HepG2 CAGA-GFP TGF-b/SMAD3 reporter, GFP fluorescence, 18 h; TGF-beta stimulated, 500 pg/mL final. Potency, µM (doses to about 46.1 µM), for the others: at the top dose activity, negative = inhibition, usual class: inhibitors. 410,000 compounds, 1.2% hits. AID 588855; further: on the % scale 0 is the no-effect control and ±100 the full control effect; nearly all actives have a fitted effect of over 65% in size
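GFP signal (ex488/em500-530) from TGF-beta-stimulated HEPG2 CAGA-GFP cells, 500 pg/mL final, 18 h at 37 degrees C in DMEM plus 1% FBS, normalized to unstimulated and DMSO-stimulated controls.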
HepG2 tox – counter-screen for TGF-b inhibitors: cytotoxicity in HepG2 cells. HepG2 CAGA-GFP viability, ATP luminescence, 18 h. Potency, µM (doses to about 46.1 µM), for inactives: at the top dose activity change, negative = cytotoxicity, hits mostly cytotoxic. 410,000 compounds, 0.76% hits. AID 588856
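CellTiter-Glo luminescence gave cytotoxicity after 18 hours at 37 degrees C. The cells were HepG2 CAGA-GFP in 1% FBS DMEM, stimulated with 500 pg/mL TGF-beta after compound addition. %Activity was normalised to no-cell wells (complete cell-killing) and DMSO (no toxicity), and curves were fitted and classified.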
ATXN viability – viability counter-screen for ATXN expression inhibitors | Potency, µM (highest dose often 56.7 µM), actives largely listed as cytotoxic | S2 cells (HEK-293 line with an ATXN2-luciferase reporter) viability, CellTiter-Fluor protease fluorescence, 24 h | 400,000 compounds, 0.49% hits; further: nearly all actives have a fitted effect of over 40% in size
ATXN2 expr inh – ATXN2 expression inhibition | HEK-293 ATXN2-luciferase reporter, luminescence, 24 h | Potency, µM (doses to about 57 µM), for inactives: top-dose activity change, negative = inhibition, usual class: inhibitors | 360,000 compounds, 0.72% hits | AID 1745845; further: on the % scale 0 is the no-effect control and ±100 the full control effect; nearly all actives have a fitted effect of over 55% in size
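qHTS (up to 57 uM final) was run with 24 h compound exposure of reporter cells at 37 °C. Each well was multiplexed: SteadyGlo luminescence measured ATXN2-luciferase expression after a fluorogenic Gly-Phe-AFC viability readout (25 uM final).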
* marks the source's active call; other numbers are inactive results; i = inactive; u = inconclusive; x = no result given; ! = not confirmed by another sample; [ ] = another dose, or the depositor's remark. In the library only some 2.7% were active in any assay of this set; here they are far more common. The call rests on the fitted dose curve; in most records, active means well fitted curve in the direction sought with a large enough effect; inconclusive means small, poorly fitted or top-dose-only effect, or another doubt; inactive means no such curve, though single readings can be large; an effect the other way counts as inactive or inconclusive. Potency means the concentration at half of the fitted maximal effect.

SMILES	ALOX12 inh	TGFb inhibitor	HepG2 tox	ATXN viability	ATXN2 expr inh
CC(=O)NC(c1ccc(C)cc1)c1cc(Cl)c2cccnc2c1O (centres undefined)	u	u	-23%	i	11µM*
COc1ccccc1C(=O)NC(=S)Nc1cccc2cc(O)ccc12	402%	0%	-10%	i	2%
CN(C)CCNC1CCCCC1	17%	x	x	x	x
COc1ccc(/C=C/C(=O)CC(O)(c2ccccc2)C(F)(F)F)cc1 (centres undefined)	-12%	u	10µM*	i	-21%
Cc1ccc(-c2cccc(C3CC=CC4C3C(=O)N(Cc3ccccc3)C4c3cc(C)ccc3F)c2)cc1 (centres undefined)	8%	-23%	-4%	i	12%
Fc1cccc(COc2ccc(-c3nnco3)cc2)c1	10%	x	x	x	x
CCOC(=O)c1ccc(NC(=O)c2nc(SCc3ccccc3F)ncc2Cl)cc1	-12%	-32%	-16%	x	x
O=C(O)c1ccc(Nc2ccc([N+](=O)[O-])c3nonc23)cc1	-3%	3%	-2%	u	-3%
Cc1nn(Cc2cccc(F)c2)c(C)c1NC(=O)c1ccc(COc2ccccc2Cl)cc1	u	u	2%	u	3.2µM*
CCN(CC)CCCNC(=O)c1oc2c(c1C)-c1nn(Cc3ccc(Cl)cc3)cc1CC2	u	-25%	13µM*	x	x
O=C(O)c1cccc(-n2sc3ccccc3c2=O)c1	11µM*	u	-38%	u	-24%
CCCC(=O)OCC(=O)NCc1ccc(Cl)cc1	-4%	58%	0%	i	-2%
CC1CCC(NC(=O)CCc2cn(Cc3ccccc3Cl)c3ccccc23)CC1 (centres undefined)	-28%	16µM*	-21%	x	x
O=C/C=C/c1c(-c2ccccc2)cc2oc3ccccc3cc1-2	u	11µM*	16µM*	u	u
CNC(=O)NC(=O)CN(C)C(C)C1CC1 (centres undefined)	-26%	x	x	x	x
COc1ccc(CN(C)C(=O)/C=C/c2ccc(S(=O)(=O)N3CCCCCC3)cc2)cc1	0%	u	-10%	i	-6%
O=C(c1ccc(Cl)cc1)N1CC2(CCCN(Cc3ccc(Cl)cc3)C2)Cc2ccccc21 (centres undefined)	3.5µM*	x	x	x	x
O=C(Nc1ccc(F)cc1F)C1CCCN1S(=O)(=O)c1cccc2nsnc12 (centres undefined)	11%	16µM*	2%	i	-12%
COc1ccc(C2Cn3nnc(-c4noc(-c5ccc(Cl)cc5OC)n4)c3CO2)cc1 (centres undefined)	2%	x	x	x	x
CC(C)c1ccc(NC(=O)c2ccc[n+]([O-])c2)cc1	36%	x	x	x	x
N#CC1=C(N)OC2=C(C(=O)CC(c3ccccc3)C2)C1c1cccnc1 (centres undefined)	-7%	-11%	28%	i	15%
COc1cc(/C=N/NC(=O)/C(=C/c2ccccc2)CCO)ccc1O	26%	-4%	16%	u	3%
CCn1cc(C(=O)NC2CCCCC2C)c(=O)c2ccc(C)nc21 (centres undefined)	16µM*	6%	1%	i	-9%
CN(C)S(=O)(=O)c1cccc(-n2sc3ccccc3c2=O)c1	1.8µM*	u	-42%	u	-35%
COc1cccc(-c2csc(N3CCN(C(=O)Nc4ccccc4Cl)CC3)n2)c1	428%	-17%	0%	i	x
SMILES	ALOX12 inh	TGFb inhibitor	HepG2 tox	ATXN viability	ATXN2 expr inh
O=S(=O)(CC(CN1CCCC1)N1CCCC1)c1ccc2ccccc2c1 (centres undefined)	-18%	0%	-24%	11µM*	-1%
COc1cc2c(CCNC(C)=O)c[nH]c2cc1O	40µM*!	1%	3%	i	2%
Cc1ccc(N2CCN(C(C(=O)O)c3cn(CC(=O)O)c4cc(F)ccc34)CC2)c(C)c1 (centres undefined)	-18%	x	x	x	x
COc1ccc2[nH]c(C(=O)N3CCN4CCS(=O)(=O)N(C5CC5)C(=O)C4C3)cc2c1 (centres undefined)	22µM*	x	x	x	x
CCn1ccnc1CN(C)C(=O)c1cc(-c2cnc(N)nc2)nc2c(C)cccc12	50%	x	x	x	x
COc1ccc(NS(=O)(=O)c2cc([N+](=O)[O-])ccc2NN=Cc2ccccc2OCC(=O)O)cc1	u	-1%	-1%	i	-8%
Cc1ccc(NC(=O)Cc2nnc(SCC(=O)NC34CC5CC(CC(C5)C3)C4)n2C)cc1C	-5%	x	x	x	x
CSc1nc(N)c2c(n1)NC1=C(C(=O)CC(C)(C)C1)C2c1ccccc1 (centres undefined)	0%	x	x	x	x
Cc1cc(C(=O)NCCc2ccccc2)c2cccc(C)c2n1	-15%	x	x	x	x
Cc1ccc(C(=O)NC(=S)Nc2ccc(S(=O)(=O)N(C)c3ccccc3)cc2)cc1	32µM*	3%	3%	u	-17%
CCC(=O)NC(c1cccs1)c1cc([N+](=O)[O-])c2cccnc2c1O (centres undefined)	3.5µM*	u	-47%	u	u
CC(=O)OC1=CSc2cccc3cccc1c23	40µM*	x	x	x	x
COc1cc(C2c3sc(=O)[nH]c3SC3C(=O)N(c4ccc(Br)cc4)C(=O)C32)ccc1O (centres undefined)	40µM*	-4%	-12%	i	3%
N#CC1=C(N)OC2=C(C(=O)CC(c3ccccc3)C2)C1c1cccc(F)c1 (centres undefined)	35µM*	x	x	x	x
C/C(=N\Nc1nc2ccccc2s1)c1ccc(Br)s1	-20%	13µM*	-43%	x	-17%[11.3 µM]
CCN(c1ccccc1)C(CNS(=O)(=O)c1ccccc1)c1ccccc1 (centres undefined)	u	16µM*	-48%	u	u
CCOC1CCN(C(=O)c2cc(-c3ccncc3)nc3ccccc23)CC1	10%	x	x	x	x
O=C(Nc1cccc(C(F)(F)F)c1)c1ccc(F)c(S(=O)(=O)N2CCc3ccccc3C2)c1	-14%	11µM*	-33%	x	x
CC1=NN(C(=O)CSCc2ccccc2Cl)C(O)(C(F)(F)F)C1 (centres undefined)	7%	x	x	x	x
CCOC(=O)N1CCN(C(=O)c2cc3ccccc3n2C)CC1	-7%	x	x	x	x
COc1ccc(NC(=O)c2cc3c(n2C)CCN(Cc2ccc(F)cc2)C3)cc1	18µM*	x	x	x	x
COc1cccc(NC(=O)C(=O)NCC(c2ccco2)N2CCc3ccccc3C2)c1 (centres undefined)	-14%	-1%	8%	i	9%
Cc1cc2c(cc1C)CSC(c1ccc3ccccc3c1O)SC2	0%	-3%	-29%	i	-17%
O=c1c2cc(C(F)(F)F)ccc2sn1-c1ccccc1	-71%	-29%	-38%	u	4%

Screens: PubChem, National Center for Advancing Translational Sciences (NCATS)
